For some assays here: Potency and affinity values are given separately.
Tests used:
Parameters in all cases: scale not given: direction of the effect not stated beside the values
[1] = target: Protein translocase subunit SecA (Escherichia coli (strain K12)) (UniProt P10408); assay: Assay to Identify E. coli SecA ATPase Inhibitors; assay type: functional; details: 30 µM
[2] = target: T1, Ubiquitin-activating enzyme e1, putative (Leishmania donovani (strain BPK282A1)) (UniProt E9BSI1); assay: Leishmania donovani Ubiquitin Activating Enzyme (LdE1); assay type: functional; details: 30 µM
T1 sequence (whole entry): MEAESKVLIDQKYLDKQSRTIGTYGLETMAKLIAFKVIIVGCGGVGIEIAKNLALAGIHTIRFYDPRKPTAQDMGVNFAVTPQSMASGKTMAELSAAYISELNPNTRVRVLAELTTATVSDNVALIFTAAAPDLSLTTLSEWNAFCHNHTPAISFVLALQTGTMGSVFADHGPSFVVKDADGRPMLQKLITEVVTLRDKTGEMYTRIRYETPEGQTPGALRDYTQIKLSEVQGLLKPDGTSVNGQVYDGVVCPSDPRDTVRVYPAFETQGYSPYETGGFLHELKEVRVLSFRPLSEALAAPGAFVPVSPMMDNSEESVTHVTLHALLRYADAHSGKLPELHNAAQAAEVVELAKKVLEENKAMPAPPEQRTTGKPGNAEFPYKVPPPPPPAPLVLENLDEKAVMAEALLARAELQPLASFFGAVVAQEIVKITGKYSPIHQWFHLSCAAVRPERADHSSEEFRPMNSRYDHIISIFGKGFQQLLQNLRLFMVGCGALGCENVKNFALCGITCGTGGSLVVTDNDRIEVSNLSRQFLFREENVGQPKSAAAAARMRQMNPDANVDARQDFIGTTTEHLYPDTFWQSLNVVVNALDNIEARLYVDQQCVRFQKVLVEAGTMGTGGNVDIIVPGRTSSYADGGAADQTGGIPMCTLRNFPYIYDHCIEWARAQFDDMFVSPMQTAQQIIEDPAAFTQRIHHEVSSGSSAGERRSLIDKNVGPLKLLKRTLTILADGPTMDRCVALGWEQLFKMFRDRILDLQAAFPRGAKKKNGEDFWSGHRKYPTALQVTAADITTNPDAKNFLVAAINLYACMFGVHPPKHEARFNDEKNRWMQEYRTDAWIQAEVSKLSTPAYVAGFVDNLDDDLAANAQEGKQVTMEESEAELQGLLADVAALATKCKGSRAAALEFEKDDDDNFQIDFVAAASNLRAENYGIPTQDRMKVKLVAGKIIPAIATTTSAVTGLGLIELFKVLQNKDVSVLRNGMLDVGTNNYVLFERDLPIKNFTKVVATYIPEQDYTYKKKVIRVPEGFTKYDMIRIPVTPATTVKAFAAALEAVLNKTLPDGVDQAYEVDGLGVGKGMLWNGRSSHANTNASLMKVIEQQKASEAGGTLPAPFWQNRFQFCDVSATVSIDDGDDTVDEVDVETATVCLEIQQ

[3] = target: AMP-activated protein kinase, AMPK (Homo sapiens) (UniProt P54646+O43741+P54619+Q9UGJ0+Q9Y478+Q13131+Q9UGI9); assay: AMP-dependent Kinase enzyme assay. An in vitro enzyme assay that detects ADP turnover that is directly proportional to AMPK activity. This uses naive AMPK that is activated during the assay with MK-8722; assay type: functional; details: 30 µM
[4] = target: Sialic acid-binding Ig-like lectin 9 (Homo sapiens) (UniProt Q9Y336); assay: Hs-Siglec9 ALPHAscreen SOP 20170721; details: 10 µM
Chain of Sialic acid-binding Ig-like lectin 9 (Homo sapiens) (Q9Y336 whole entry): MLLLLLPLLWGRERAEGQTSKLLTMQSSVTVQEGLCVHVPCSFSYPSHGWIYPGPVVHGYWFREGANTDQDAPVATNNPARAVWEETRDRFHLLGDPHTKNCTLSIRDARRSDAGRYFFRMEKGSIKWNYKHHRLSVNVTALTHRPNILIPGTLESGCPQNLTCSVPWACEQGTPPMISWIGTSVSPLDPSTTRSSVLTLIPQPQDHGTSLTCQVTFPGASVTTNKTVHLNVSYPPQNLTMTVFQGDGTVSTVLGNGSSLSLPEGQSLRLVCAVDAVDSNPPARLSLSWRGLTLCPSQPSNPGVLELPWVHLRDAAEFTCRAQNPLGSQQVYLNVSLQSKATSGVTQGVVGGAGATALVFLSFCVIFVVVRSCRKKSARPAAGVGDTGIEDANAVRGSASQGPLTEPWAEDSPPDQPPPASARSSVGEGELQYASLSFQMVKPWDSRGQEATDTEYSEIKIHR

Trypanosoma cruzi = assay: Trypanosoma cruzi phosphomannomutase and mannose-1-phosphate guanylyltransferase assay; assay type: functional; details: 10 µM
[5] = target: T2, Arginase-2, mitochondrial (Homo sapiens) (UniProt P78540); assay: in vitro enzyme assay to detect the production of urea directly proportional to the activity of Arginase II; assay type: functional; details: 33.3 µM; also: in the data most compounds retested in dose-response had high values
T2 sequence (whole entry): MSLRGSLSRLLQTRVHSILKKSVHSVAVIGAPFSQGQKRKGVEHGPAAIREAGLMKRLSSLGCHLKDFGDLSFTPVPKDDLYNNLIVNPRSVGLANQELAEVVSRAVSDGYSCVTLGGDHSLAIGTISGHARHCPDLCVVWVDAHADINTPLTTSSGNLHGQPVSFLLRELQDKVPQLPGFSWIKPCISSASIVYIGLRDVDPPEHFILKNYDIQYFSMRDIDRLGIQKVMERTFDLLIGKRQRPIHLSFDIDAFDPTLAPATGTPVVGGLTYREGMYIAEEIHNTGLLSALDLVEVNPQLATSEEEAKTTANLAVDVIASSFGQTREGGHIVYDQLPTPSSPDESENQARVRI

[6] = target: T3, Proteasome subunit beta (Trypanosoma cruzi) (UniProt O96673); assay: Trypanosoma cruzi proteasome chymotrypsin-like activity (TcProtChymo) assay.; also: in the data most compounds retested in dose-response had high values; assay type: functional; details: 9.37 µM
T3 sequence (whole entry): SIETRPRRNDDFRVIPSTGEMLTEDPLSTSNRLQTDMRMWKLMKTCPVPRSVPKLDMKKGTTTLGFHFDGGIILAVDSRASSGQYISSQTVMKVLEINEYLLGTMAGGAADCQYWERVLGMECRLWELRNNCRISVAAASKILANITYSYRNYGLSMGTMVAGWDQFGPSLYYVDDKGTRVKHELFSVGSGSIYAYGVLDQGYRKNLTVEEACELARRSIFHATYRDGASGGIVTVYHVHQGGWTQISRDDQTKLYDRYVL

Homo sapiens = organism: Homo sapiens; assay: To identify inhibition of the IFN signalling (Jak-Stat) pathway via expression of an eGFP reporter gene under the control of an IFN-stimulated response element (ISRE) containing MxA promoter.; assay type: functional; details: 30 µM
[7] = target: T4, Tyrosyl-tRNA synthetase, putative (Trypanosoma cruzi (strain CL Brener)) (UniProt Q4DSP6); assay: Trypanosoma cruzi tyrosyl tRNA synthetase (TcYRS) _High Tyrosine SOP; assay type: functional; details: 30 µM; also: in the data most compounds retested in dose-response had high values
T4 sequence (whole entry): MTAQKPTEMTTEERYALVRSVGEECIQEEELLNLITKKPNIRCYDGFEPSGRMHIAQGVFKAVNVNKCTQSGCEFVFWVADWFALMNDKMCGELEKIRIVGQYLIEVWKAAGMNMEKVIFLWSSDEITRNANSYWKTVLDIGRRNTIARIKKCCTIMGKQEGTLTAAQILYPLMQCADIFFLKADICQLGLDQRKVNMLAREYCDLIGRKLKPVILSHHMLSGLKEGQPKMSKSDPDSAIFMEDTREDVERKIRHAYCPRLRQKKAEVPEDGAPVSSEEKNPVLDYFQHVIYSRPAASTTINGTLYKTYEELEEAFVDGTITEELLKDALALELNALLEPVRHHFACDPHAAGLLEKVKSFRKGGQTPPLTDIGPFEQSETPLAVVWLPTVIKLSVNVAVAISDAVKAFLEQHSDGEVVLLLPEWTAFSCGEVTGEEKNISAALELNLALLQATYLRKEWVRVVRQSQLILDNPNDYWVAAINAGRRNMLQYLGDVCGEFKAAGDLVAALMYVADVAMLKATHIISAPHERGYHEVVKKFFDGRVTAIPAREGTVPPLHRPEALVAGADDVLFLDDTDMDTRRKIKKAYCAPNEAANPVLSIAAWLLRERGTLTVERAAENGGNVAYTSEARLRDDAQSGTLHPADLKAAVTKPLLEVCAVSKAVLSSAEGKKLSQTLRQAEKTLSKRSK

[8] = target: T4, Tyrosyl-tRNA synthetase, putative (Trypanosoma cruzi (strain CL Brener)); assay: Trypanosoma cruzi tyrosyl tRNA synthetase (TcYRS) SOP; assay type: functional; details: 30 µM
[9] = target: Chromo domain-containing protein 1 (Saccharomyces cerevisiae (strain ATCC 204508 / S288c) (Baker's yeast)) (UniProt P32657); assay: ScCHD-1 Enzyme Inhibition Assay; assay type: functional; details: 30 µM; also: in the data most compounds retested in dose-response had high values
Chain of Chromo domain-containing protein 1 (Saccharomyces cerevisiae (strain ATCC 204508 / S288c) (Baker's yeast)) (P32657 whole entry, the tested form may be a part): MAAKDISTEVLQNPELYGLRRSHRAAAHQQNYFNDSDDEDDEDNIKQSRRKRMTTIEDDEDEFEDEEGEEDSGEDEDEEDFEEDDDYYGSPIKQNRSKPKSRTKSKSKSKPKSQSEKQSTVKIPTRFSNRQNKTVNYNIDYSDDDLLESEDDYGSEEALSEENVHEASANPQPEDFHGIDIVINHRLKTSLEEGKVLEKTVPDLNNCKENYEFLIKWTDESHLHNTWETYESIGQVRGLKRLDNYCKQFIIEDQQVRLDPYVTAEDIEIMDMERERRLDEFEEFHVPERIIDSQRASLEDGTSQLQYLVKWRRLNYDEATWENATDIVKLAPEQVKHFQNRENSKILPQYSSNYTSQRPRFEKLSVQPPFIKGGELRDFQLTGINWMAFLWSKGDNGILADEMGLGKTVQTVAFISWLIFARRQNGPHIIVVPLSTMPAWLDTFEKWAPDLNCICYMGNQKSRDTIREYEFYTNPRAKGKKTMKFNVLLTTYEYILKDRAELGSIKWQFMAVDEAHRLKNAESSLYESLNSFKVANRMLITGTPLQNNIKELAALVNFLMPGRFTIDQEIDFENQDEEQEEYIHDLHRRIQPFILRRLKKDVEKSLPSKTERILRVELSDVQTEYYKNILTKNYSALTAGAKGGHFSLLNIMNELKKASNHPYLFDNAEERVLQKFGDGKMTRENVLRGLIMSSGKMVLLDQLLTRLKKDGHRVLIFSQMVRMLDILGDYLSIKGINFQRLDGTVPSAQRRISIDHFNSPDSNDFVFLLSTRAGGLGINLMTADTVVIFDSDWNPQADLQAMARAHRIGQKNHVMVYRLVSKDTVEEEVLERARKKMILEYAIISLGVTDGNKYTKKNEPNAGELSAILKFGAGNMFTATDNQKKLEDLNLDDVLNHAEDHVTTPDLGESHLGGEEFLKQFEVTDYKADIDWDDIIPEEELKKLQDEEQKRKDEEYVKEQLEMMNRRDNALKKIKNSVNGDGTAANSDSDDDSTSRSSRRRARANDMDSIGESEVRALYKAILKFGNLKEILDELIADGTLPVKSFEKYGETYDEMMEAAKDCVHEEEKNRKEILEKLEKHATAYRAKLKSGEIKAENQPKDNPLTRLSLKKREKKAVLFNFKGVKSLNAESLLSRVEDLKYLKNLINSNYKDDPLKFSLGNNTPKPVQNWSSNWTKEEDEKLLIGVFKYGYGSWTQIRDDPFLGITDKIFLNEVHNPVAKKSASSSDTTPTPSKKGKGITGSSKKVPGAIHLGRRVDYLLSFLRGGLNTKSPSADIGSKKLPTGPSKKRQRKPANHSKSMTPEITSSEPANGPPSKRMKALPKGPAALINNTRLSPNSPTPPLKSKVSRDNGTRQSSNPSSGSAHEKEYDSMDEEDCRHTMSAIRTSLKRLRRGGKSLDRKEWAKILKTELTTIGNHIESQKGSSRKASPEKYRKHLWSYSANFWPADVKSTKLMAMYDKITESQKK

Chain of Protein translocase subunit SecA (Escherichia coli (strain K12)) (P10408 whole entry): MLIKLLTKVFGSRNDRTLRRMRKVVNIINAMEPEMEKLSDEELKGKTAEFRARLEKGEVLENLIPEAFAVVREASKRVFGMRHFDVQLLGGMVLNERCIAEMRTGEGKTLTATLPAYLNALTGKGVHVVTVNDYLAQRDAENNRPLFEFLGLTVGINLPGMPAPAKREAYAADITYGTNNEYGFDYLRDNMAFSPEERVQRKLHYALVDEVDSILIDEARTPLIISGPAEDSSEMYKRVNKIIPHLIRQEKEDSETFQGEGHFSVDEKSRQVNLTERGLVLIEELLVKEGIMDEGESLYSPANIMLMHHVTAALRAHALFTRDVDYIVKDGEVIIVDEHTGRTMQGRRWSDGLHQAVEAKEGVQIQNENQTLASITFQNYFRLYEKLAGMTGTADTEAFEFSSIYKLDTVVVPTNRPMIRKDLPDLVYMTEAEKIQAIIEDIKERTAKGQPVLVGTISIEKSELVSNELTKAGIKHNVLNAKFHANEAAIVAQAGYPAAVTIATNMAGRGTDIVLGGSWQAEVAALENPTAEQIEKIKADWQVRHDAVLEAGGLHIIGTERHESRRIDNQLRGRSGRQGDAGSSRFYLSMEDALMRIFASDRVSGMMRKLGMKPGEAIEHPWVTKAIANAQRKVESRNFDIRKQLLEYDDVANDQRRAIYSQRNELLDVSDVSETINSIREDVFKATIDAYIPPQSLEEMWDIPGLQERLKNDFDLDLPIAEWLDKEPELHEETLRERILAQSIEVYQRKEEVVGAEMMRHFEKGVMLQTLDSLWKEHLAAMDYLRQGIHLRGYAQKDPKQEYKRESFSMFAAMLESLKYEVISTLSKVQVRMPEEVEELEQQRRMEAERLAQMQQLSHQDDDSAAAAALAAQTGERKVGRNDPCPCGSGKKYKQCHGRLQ

SMILES | Percent Effect [1] [%] | Percent Effect [2] [%] | Percent Effect [3] [%] | Percent Effect [4] [%] | Percent Effect (Trypanosoma cruzi) [%] | Percent Effect [5] [%] | Percent Effect [6] [%] | Percent Effect (Homo sapiens) [%] | Percent Effect [7] [%] | Percent Effect [8] [%] | Percent Effect [9] [%]
CCc1nc(C)c([C@H]2CN(C)C[C@@H]2C(=O)NCCc2cnccn2)[nH]1 | -4.56 | 8.11 | 3.09 | 6.61 | 1.54 | 2.86 | 6.72 | 3.41 | 10.1 | 17.1 | -3.65
CCc1n[nH]c(C2CN(CC(=O)NCCc3ccsc3)CCO2)n1 (configuration not stated) | -2.71 | 5.48 | -4.4 | 11.2 | 5.09 | 4.09 | 1.42 | 4.97 | 1.07 | 5 | -5.13
c1ccc(CN2CCc3ncnc(-c4ccsc4)c3CC2)nc1 | -4.91 | 0 | 2.79 | 8.34 | -2.83 | 5.41 | 22.7 | -21 | 2.16 | 7.69 | 3.65
O=C(NCCn1ccc(-c2ccccn2)n1)c1ccncc1 | -1.48 | 8.22 | -7.04 | 17.5 | 6.46 | -3.18 | 9.94 | 4.13 | 2.15 | 10 | -3.21
CCC(=O)NC1CCN(c2cccc(CC)c2)CC1 | -7.28 | 3.8 | 2.12 | -4.76 | 1.13 | -1.5 | 4.97 | 16.9 | 3.12 | -10.1 | -27.3
CCOC1CCCN(C(=O)NCCc2ccn(-c3ccccc3)n2)C1 (configuration not stated) | -2.03 | 20.8 | -1.06 | -7.16 | -0.49 | -2.74 | 12.1 | 0.938 | 5.71 | 18.8 | -17.1
Cc1cc(C)c2c(OCC(=O)NC(C)C)nn(C)c2n1 | -3.72 | 10.8 | -1.72 | 25.4 | 7.72 | 11.4 | 6.9 | 10.7 | 0.529 | 12.2 | -13
COCCN(C)C[C@@H]1CN(C(=O)c2ccoc2)C[C@@H]1CO | -3.19 | 2.7 | -0.15 | 1.89 | 6.56 | -1.43 | 5.34 | 4.14 | 6.88 | 9.76 | -2.44
COCCNC(=O)c1ccc(C)c(-n2cccc2)c1 | 2.25 | 13.2 | 4.41 | -4.12 | -3.8 | -2.37 | 14.3 | -4.52 | 7.45 | 7.79 | -3.58
CN(C(=O)NCc1ccncc1)C1CCN(c2ccccc2)C1=O (configuration not stated) | -4.85 | 13.2 | -3.87 | 3.74 | 6.58 | -3.06 | 10 | 5.78 | 6.37 | 12.2 | -10.8
CC(C)c1cccc(CSc2nnc(CN3CCCC3=O)o2)n1 | 2.49 | -2.67 | -1.77 | -1.76 | -0.0974 | 5.21 | -0.174 | -2.67 | 1.64 | 1.24 | 0.138
CC(C)CN1C[C@H]2CCN(Cc3cccnc3)CC[C@H]2S1(=O)=O | -4.38 | 8.11 | 2.04 | -0.964 | -2.05 | -5.41 | 16.2 | 21.9 | 1.08 | 5.13 | 1
CN(C)C(=O)CCCNC(=O)C(c1cccc(F)c1)N(C)C (configuration not stated) | 0.633 | 13.5 | -10.5 | 5.14 | 5.41 | -1.43 | 11.7 | 24.9 | 10.1 | 12.2 | -1.94
CN(C)CC1CN(c2ccc(C#N)cn2)CCO1 (configuration not stated) | -4.87 | -5.26 | -3.08 | 5.48 | 3.27 | -4.32 | -5.16 | -1.95 | 2.46 | 3.7 | -8.21
CCc1nc2n(n1)CC(NCC(=O)Nc1ccc(Cl)cn1)CC2 (configuration not stated) | -0.524 | 10.1 | -6.65 | -1.69 | -7.65 | 3.04 | 5.82 | 12.9 | 0.493 | 3.8 | -7.63
COc1ccc(CN2CC[C@@H](O)[C@@H]2Cc2ccccc2)cc1 | -7.82 | -1.33 | 7.1 | -1.98 | -0.589 | -6.16 | 0.924 | 9.5 | -3.17 | -2.56 | -5.37
CN1CCN(C(=O)c2ccc(=O)n(C)c2)Cc2ccccc21 | -3.95 | -16.2 | -7.07 | 15.3 | 3.62 | -4.25 | 0.539 | 5.67 | 3.96 | 18.3 | -2.09
CCc1n[nH]c(C2CN(C(=O)c3ccsc3)CCO2)n1 (configuration not stated) | -3.58 | 0 | 6.15 | 8.54 | -0.686 | 4.84 | 6.39 | 4.84 | -2.86 | -2.35 | -13.8
Cc1ccn(-c2ccccc2NCc2ccccn2)n1 | -1.21 | 0 | 23.2 | 4.37 | 3.13 | 2.27 | 0.532 | 2.69 | 4.3 | 10 | -1.77
Cn1ccnc1COc1ccc(CN2CCN(CCO)CC2)cc1 | -4.05 | 20.8 | -12.5 | -0.317 | -3.18 | -3.2 | 5.07 | 29.4 | 10.7 | 2.44 | -9.14
CC1N(CC2CC2)C(=O)COC12CCN(Cc1nccs1)CC2 (configuration not stated) | -2.73 | 11 | -7.81 | 11.6 | 5.56 | -2 | 11.2 | -5.88 | 4.17 | 6.17 | -5.43
O=C(NCc1nnc2n1CCC2)N(Cc1ccco1)C1CC1 | -0.0964 | 8.11 | -2.14 | 3.8 | -2.12 | -2.86 | 20.3 | 14.6 | 3.7 | 12.2 | -2.31
